# Source: PubChem BioAssay (Broad Institute)
# The sample as a whole holds a higher share of hits than the screen did.
# T cruzi growth-1: T. cruzi proliferation inhibition; T. cruzi beta-gal in NIH3T3, GalScreen luminescence, 90 h; inhibition, % at 8.34 µM; 77,000 tested, 5.9% active; AID 624255;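 active = mean inhibition above about 93%, with at least 55% of replicates each passing it, limit read from the data, passing the limit was not always enough; inconclusive = only one of those two conditions holds; inactive = neither condition holds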
# C diff HTS: C. difficile growth inhibition; Clostridium difficile clinical isolate growth, OD600, 24 h; hits give low values; growth activity, negative = inhibition, % at 16 µg/mL (by protocol); 86,000 tested, 0.25% active; AID 1259249;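 active = mean growth activity at or below -80% and every replicate also at or below -80%; inconclusive = mean at or below -80% but some replicate above -80%; inactive = mean growth activity above -80%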;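 note: 0% = DMSO wells and -100% = levofloxacin 16 µg/mL wells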
# T cruzi growth-2: Trypanosoma cruzi proliferation inhibition; inhibition, % at 8.35 µM; 5,600 tested, 72% active; shares compounds with T cruzi growth-1; AID 651739; T. cruzi beta-gal in NIH3T3, GalScreen luminescence, 90 h;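 active = mean replicate inhibition above about 95% and at least 55% of replicates individually reaching it, limit read from the data; inconclusive = only one of the two criteria is met; inactive = neither criterion is met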
# T cruzi growth-3: blocks T. cruzi growth in NIH3T3 host cells; shares compounds with T cruzi growth-1; T. cruzi beta-gal in NIH3T3, GalScreen luminescence, 90 h; inhibition, % at 2.09 µM; 5,600 tested, 21% active;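 active = mean inhibition above about 95%, with at least 55% of replicates also reaching it, limit read from the data; inconclusive = meets just one of the two conditions; inactive = meets neither condition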;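 note: plate controls were neutral control median for no effect and positive control median for full effect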
# 3T3 cytotox: cytotoxicity in mouse NIH/3T3 fibroblasts; shares compounds with T cruzi growth-1; NIH/3T3 viability, CellTiter-Glo ATP luminescence, 90 h; cytotoxicity (signal decrease), % at 8.35 µM; 5,600 tested, 14% active; AID 651742;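 active = mean signal decrease across replicates above about 35% based on untreated-well scatter, with enough replicates individually passing, limit read from the data; inconclusive = no rule stated though some were filed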;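 note: 0% = median of neutral control wells and 100% = median of positive control wells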
# NIH3T3 tox 2: NIH/3T3 (mouse) viability loss; shares compounds with T cruzi growth-1; NIH/3T3 viability, CellTiter-Glo ATP luminescence, 90 h; 5,600 tested, 56% active; inhibition, % at 24.9 µM; AID 651744;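 active = mean loss of cell viability signal at or above a set limit, and enough replicates individually reaching it; inconclusive = meets only the mean limit or only the replicate share; inactive = meets neither condition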;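 note: 0% = median of neutral control wells and 100% = median of positive control wells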
# Starred values were filed as active, the others as inactive; ? = inconclusive; . = no result shown.
SMILES,T cruzi growth-1,C diff HTS,T cruzi growth-2,T cruzi growth-3,3T3 cytotox,NIH3T3 tox 2
C[C@H]1CN([C@@H](C)CO)C(=O)c2cccc(NC(=O)Nc3ccc(C(F)(F)F)cc3)c2O[C@@H]1CN(C)S(=O)(=O)c1cccs1,85.1,-5.4,.,.,.,.
COc1ccc(OC(=O)N(C)C[C@@H]2OCc3ccccc3-c3ccccc3C(=O)N([C@@H](C)CO)C[C@H]2C)cc1,37.1,-8.1,.,.,.,.
C[C@@H]1CCCCO[C@H](CN(C)C(=O)C2CCCCC2)[C@@H](C)CN([C@H](C)CO)C(=O)c2cc(NS(=O)(=O)c3ccc(Cl)cc3)ccc2O1,59.8,-7.2,.,.,.,.
C[C@@H]1CN([C@H](C)CO)S(=O)(=O)c2ccc(C#CCN(C)C)cc2O[C@@H]1CN(C)Cc1ccccn1,75.4,-5.1,.,.,.,.
Cc1noc(C)c1S(=O)(=O)Nc1ccc2c(c1)C(=O)N([C@@H](C)CO)C[C@H](C)[C@H](CN(C)Cc1ccc(C(F)(F)F)cc1)OCCCC[C@H](C)O2,99.5*,.,96.5*,67.1,15.1,104.8*
O=S(=O)(c1ccc(F)cc1)N1CCCCN2[C@H](C1)[C@@H](c1ccc(-c3ccccc3)cc1)[C@@H]2CO,102.7*,6.3,107.6*,73.8,13.3,61.9*
Cc1ccccc1S(=O)(=O)N1CC[C@@H]2[C@H]1c1cc(-c3cccc(F)c3)ccc1N[C@@H]2CO,107.3*,0.8,99.8*,47.8,28.1,105.6*
C[C@H](CO)N1C[C@H](C)[C@H](CN(C)Cc2ccc(C(=O)O)cc2)Oc2ccc(NC(=O)Cn3cnnn3)cc2CC1=O,-30.1,1.6,.,.,.,.
C[C@@H]1CN([C@@H](C)CO)C(=O)c2cc(C#C[C@@H](C)O)cnc2O[C@H]1CN(C)Cc1cccc(C(=O)O)c1,17.7,-2.4,.,.,.,.
C/C=C/c1ccc([C@@H]2[C@H](C#N)N(c3ncc(CC)s3)[C@H]2CO)cc1,93.9,2.5,.,.,.,.
COCC#Cc1ccc2c(c1)O[C@H](CN(C)S(=O)(=O)c1cccc(OC)c1)[C@@H](C)CN([C@@H](C)CO)S2(=O)=O,58.1,1.7,.,.,.,.
C[C@H](CO)N1C[C@H](C)[C@H](CN(C)Cc2ccc(C(=O)Nc3ccccc3N)cc2)Oc2c(NC(=O)c3cnccn3)cccc2C1=O,.,4.9,.,.,.,.
C[C@H](CO)N1C[C@H](C)[C@@H](CN(C)Cc2cccnc2)Oc2cc(C3=CCCCC3)ccc2S1(=O)=O,.,-7.4,.,.,.,.
C[C@@H]1CCCCO[C@@H](CN(C)S(=O)(=O)c2ccc(F)cc2)[C@@H](C)CN([C@@H](C)CO)C(=O)c2cc(NC(=O)CCCN(C)C)ccc2O1,5.8,0.5,.,.,.,.
CCS(=O)(=O)N1CCCCN2[C@H](C1)[C@@H](c1ccc(-c3ccccc3)cc1)[C@@H]2CO,68.1,-3.3,.,.,.,.
Cc1ccc(S(=O)(=O)N2CC[C@H]3[C@H](CO)Nc4ccc(-c5ccccc5F)cc4[C@H]32)cc1,?,-4.1,102.9*,86.5,46.4*,84.8*
CC(C)CC#Cc1ccc([C@H]2[C@H]3CN(S(=O)(=O)c4ccc(F)cc4)CCCCN3[C@H]2CO)cc1,116.0*,8.1,111.0*,94.5,21.4,11.5
N#C[C@H]1[C@H](c2ccc(C3=CCCC3)cc2)[C@@H](CO)N1c1nc(-c2ccccc2)cs1,57.8,16.8,.,.,.,.
C[C@@H]1CN([C@@H](C)CO)C(=O)c2cc(NC(=O)Nc3ccc(F)cc3)ccc2O[C@@H](C)CCCCO[C@@H]1CN(C)S(=O)(=O)c1ccc(F)cc1,57.6,0.0,.,.,.,.
CN1C(=O)c2cc(NC(=O)C3CCOCC3)ccc2OC[C@H]2O[C@H](CC(=O)NC3CCCC3)CC[C@H]21,29.9,-6.6,.,.,.,.
COc1ccc2c3c(n(C)c2c1)[C@H](CO)N(C(=O)C1CCCC1)CC31CCN(C)CC1,.,0.0,.,.,.,.
Cc1ccc(S(=O)(=O)Nc2ccc3c(c2)C(=O)N([C@H](C)CO)C[C@@H](C)[C@@H](CN(C)S(=O)(=O)c2ccc(Cl)cc2)OCCCC[C@@H](C)O3)cc1,119.5*,-3.5,103.4*,114.7*,1.3,14.7
CC(C)CC#Cc1ccc2c(c1)O[C@@H](CN(C)Cc1cncnc1)[C@H](C)CN([C@H](C)CO)S2(=O)=O,51.6,-10.9,.,.,.,.
COc1cccc(C#Cc2cnc3c(c2)C(=O)N([C@H](C)CO)C[C@H](C)[C@@H](CN(C)C(=O)C2CCCCC2)O3)c1,101.1*,28.0,109.9*,39.1,-4.1,102.7*
Cn1cnc(S(=O)(=O)N2CCCCN3[C@H](CO)[C@H](c4ccc(C#CC5CCCC5)cc4)[C@@H]3C2)c1,106.6*,-17.1,?,28.9,29.0,33.4*
SMILES,T cruzi growth-1,C diff HTS,T cruzi growth-2,T cruzi growth-3,3T3 cytotox,NIH3T3 tox 2
O=C(Nc1cccc(F)c1)N1CC(=O)N2[C@H](CO)[C@@H](c3ccc(C#CCC4CCCC4)cc3)[C@H]2C1,.,2.5,.,.,.,.
C[C@@H]1CN([C@H](C)CO)C(=O)c2cccc(NC(=O)c3ccncc3)c2O[C@H]1CN(C)Cc1ccc(C(=O)Nc2ccccc2N)cc1,99.6*,-4.9,106.5*,90.8,2.8,25.5
COc1ccc(CN(C)C[C@H]2Oc3c(NC(=O)c4ccncc4)cccc3C(=O)N([C@@H](C)CO)C[C@@H]2C)cc1,99.9*,4.2,94.6,79.6,11.8,37.4*
C[C@H](CO)N1C[C@H](C)[C@@H](CN(C)C(=O)Cc2ccncc2)Oc2cc(C#CC3CCCC3)ccc2S1(=O)=O,121.9*,2.2,107.5*,87.3,0.5,?
O=C(C1CCCCC1)N1C[C@@H]2O[C@H](CNS(=O)(=O)c3ccccc3F)CC[C@@H]21,.,-2.2,.,.,.,.
CCCC#Cc1ccc2c(c1)O[C@H](CN(C)C(=O)c1ccccc1F)[C@H](C)CN([C@H](C)CO)S2(=O)=O,33.3,16.7,.,.,.,.
C[C@@H]1CN([C@@H](C)CO)C(=O)c2cccc(NC(=O)c3ccncc3)c2O[C@@H]1CN(C)Cc1ccc(C(=O)Nc2ccccc2N)cc1,?,-2.2,89.1,48.2,21.2,67.3*
CO[C@@H]1CN(C)C(=O)c2ccc(NC(=O)NC(C)C)cc2OC[C@@H](C)N(Cc2ccccn2)C[C@@H]1C,63.6,.,.,.,.,.
Cc1ccc(S(=O)(=O)N(C)C[C@H]2OCCCC[C@@H](C)Oc3ccc(NC(=O)Cc4ccccc4)cc3C(=O)N([C@H](C)CO)C[C@@H]2C)cc1,47.3,.,.,.,.,.
CC(C)C#Cc1ccc2c(c1)O[C@@H](CN(C)C(=O)c1ccncc1)[C@@H](C)CN([C@@H](C)CO)S2(=O)=O,102.0*,-1.3,99.6*,?,22.9,45.0*
C[C@@H]1CN([C@H](C)CO)C(=O)c2cccc(NC(=O)CCCCCC(=O)Nc3ccccc3N)c2O[C@H]1CN(C)S(=O)(=O)c1ccc(Cl)cc1,91.9,-5.8,.,.,.,.
